# Laboratory results as given in PubChem BioAssay (EPA / NIEHS).
# “And” between values parts separate entries of the source, which are not always exact repeats. Identical values can stand only once. Records with an inconclusive call do not appear. The source made the active and inactive calls. How the source made its calls, unless noted: active means hit-call score of the fitted dose curve at least 0.9, where 1 is the maximum; inconclusive means response in the unintended direction; inactive means score below 0.9.
# What was measured:
# [1] = system: rat Monoamine Oxidase, MAO-A, Central (MAOAC), gene 29253; assay: NVS_ENZ_rMAOAC: NovaScreen (NVS) Enzymatic Assay for rat Monoamine Oxidase, MAO-A, Central (MAOAC) (AID 2283243);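 further: potency refers to inhibition seen as signal drop below DMSO baseline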
# Outline: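 Lysate-based radiometric enzyme assay using rat brain tissue; 1.5 h treatment; 25 uM single-point duplicate screen, concentration-response follow-up; loss of signal versus DMSO.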
# [2] = CEETOX_H295R_ANDR: CeeTox H295R High-throughput Steroidogenesis Assay for Androstenedione (ANDR) (AID 2283436; active means hit-call score of the fitted dose curve at least 0.9, where 1 is the maximum; inactive means score below 0.9); conditions: actives raise or lower the signal
# Outline: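 Medium from 48 h chemical-treated H295R adrenal cells was extracted with MTBE and androstenedione measured by LC-MS/MS. Activity was fit in both directions relative to DMSO. Cytotoxic concentrations were re-tested after dilution until MTT viability reached ≥70%.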
# [3] = CEETOX_H295R_TESTO: CeeTox H295R High-throughput Steroidogenesis Assay for Testosterone (TESTO) (AID 2283457; active means hit-call score of the fitted dose curve at least 0.9, where 1 is the maximum; inactive means score below 0.9;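 on AC50: cells exposed to chemicals for 48 h before medium collection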); conditions: actives raise or lower the signal
# Outline: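 H295R, passage ≤10, 48 h dosing; media extracted with MTBE → HPLC-MS/MS for testosterone; 7-pt standard curve sets LLOQ/ULOQ; bidirectional fit vs DMSO; MTT viability same wells.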
# [4] = target: Nucleoli Translocation, AR (gene 367) (UniProt P10275); assay: UPITT_HCI_U2OS_AR_TIF2_Nucleoli_Antagonist: University of Pittsburgh U2OS Androgen Receptor-Transcriptional Intermediary Factor 2 (AR-TIF2) Antagonism High Content Imaging Assay for Nucleoli Translocation (AID 2283997)
# Chain of Nucleoli Translocation, AR (gene 367) (P10275 whole entry, looked up): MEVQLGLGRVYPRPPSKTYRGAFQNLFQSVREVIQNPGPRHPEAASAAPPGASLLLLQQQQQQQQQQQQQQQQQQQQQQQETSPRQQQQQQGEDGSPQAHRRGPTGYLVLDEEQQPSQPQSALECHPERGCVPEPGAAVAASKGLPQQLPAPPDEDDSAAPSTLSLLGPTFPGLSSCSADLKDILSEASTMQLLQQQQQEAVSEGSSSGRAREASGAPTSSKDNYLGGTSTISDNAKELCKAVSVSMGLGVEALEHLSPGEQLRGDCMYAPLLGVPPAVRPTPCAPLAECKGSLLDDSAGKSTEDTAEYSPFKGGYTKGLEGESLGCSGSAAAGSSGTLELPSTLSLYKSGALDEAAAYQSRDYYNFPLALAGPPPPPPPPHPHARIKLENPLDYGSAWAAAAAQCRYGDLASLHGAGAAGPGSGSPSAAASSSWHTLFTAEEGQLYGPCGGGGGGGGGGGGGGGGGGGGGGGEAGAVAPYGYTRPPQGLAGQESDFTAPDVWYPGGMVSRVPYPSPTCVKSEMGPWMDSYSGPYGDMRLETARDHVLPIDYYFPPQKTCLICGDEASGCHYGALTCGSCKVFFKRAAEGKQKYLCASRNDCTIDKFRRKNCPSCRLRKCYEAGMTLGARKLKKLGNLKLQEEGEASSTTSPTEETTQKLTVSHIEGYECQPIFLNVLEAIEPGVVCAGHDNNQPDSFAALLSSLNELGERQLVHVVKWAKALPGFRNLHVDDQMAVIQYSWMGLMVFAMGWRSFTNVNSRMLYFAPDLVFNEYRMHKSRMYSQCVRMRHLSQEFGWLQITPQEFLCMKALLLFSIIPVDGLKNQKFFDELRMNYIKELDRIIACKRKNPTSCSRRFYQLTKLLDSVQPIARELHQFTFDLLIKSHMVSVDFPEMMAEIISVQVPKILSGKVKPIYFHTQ
# Outline: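 Antagonism is read as loss of nucleolar AR-RFP signal relative to DHT, imaged in U2OS cells also carrying GFP-TIF2. Compounds screened at 20 uM final, 0.2% DMSO; primary actives retested in triplicate.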
# [5] = target: mouse Estrogen Receptor alpha (Era), Esr1 (gene 13982) (UniProt P19785); assay: NVS_NR_mERa: NovaScreen (NVS) Nuclear Receptor Binding Assay for mouse Estrogen Receptor alpha (Era) (AID 2283378);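 further: hit means loss of bound radioligand signal relative to DMSO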
# Chain of mouse Estrogen Receptor alpha (Era), Esr1 (gene 13982) (P19785 whole entry, looked up): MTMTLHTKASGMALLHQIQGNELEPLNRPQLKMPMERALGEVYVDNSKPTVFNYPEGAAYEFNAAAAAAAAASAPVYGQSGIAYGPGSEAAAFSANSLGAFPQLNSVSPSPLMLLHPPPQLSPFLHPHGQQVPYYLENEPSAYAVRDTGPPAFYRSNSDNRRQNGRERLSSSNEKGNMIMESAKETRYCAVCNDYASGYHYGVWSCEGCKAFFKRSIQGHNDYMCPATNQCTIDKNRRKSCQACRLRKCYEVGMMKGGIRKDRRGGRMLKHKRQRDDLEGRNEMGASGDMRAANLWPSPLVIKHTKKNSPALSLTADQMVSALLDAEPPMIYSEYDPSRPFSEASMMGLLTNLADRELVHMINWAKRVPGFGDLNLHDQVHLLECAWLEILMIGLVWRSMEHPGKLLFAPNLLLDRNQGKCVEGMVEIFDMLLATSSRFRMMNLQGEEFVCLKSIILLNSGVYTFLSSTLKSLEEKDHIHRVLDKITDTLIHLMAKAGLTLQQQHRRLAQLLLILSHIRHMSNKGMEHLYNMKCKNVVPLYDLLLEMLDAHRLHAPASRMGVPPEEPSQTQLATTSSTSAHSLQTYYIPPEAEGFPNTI
# Outline: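 Extracted mouse Era incubated with tritiated or iodinated radioligand plus test chemical, 18 h. Bound fraction separated on filters, counted by scintillation. DMSO = negative control/baseline; duplicate single-point at 25 uM, then concentration-response follow-up.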
# [6] = target: Agonist Androgen Response Element (ARE), AR (gene 367) (UniProt P10275); assay: OT_AR_ARELUC_AG_1440: Odyssey Thera (OT) 24-hour CHO-K1 Luciferase Assay for Agonist Androgen Response Element (ARE) (AID 2283379)
# Chain of Agonist Androgen Response Element (ARE), AR (gene 367) (P10275 whole entry, looked up): as the sequence (P10275 whole entry, looked up) above
# Outline: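 Readout: luciferase bioluminescence from CHO-K1 ARE-luc cells, measured 24 h post-dosing; agonism = increased mean luminescence vs DMSO controls, fitted in positive direction.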
# [7] = CCTE_Shafer_MEA_dev_bursting_electrodes_number: CCTE's Neural Network Formation Assay for Number of Bursting Electrodes, Shafer Lab (AID 2284043);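 on AC50: potency is for loss of bursting electrodes relative to DMSO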
# Outline: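 Number of electrodes reaching ≥1 burst every 2 min was recorded at DIV 5, 7, 9 and 12 and collapsed as trapezoidal area under the curve. Cultures were rat cortical neurons on MEA plates, dosed continuously from plating with medium and treatment refreshed on DIV 5 and 9.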
# [8] = IUF_NPC2c_oligodendrocyte_migration_120hr: Leibniz Research Institute for Environmental Medicine (IUF) 120-hour Neural Progenitor Cell Migration Assay for Oligodendrocyte Migration (NPC2c) (AID 2284297; active means hit-call score of the fitted dose curve at least 0.9, where 1 is the maximum; inactive means score below 0.9)
# Outline: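 Read-out is the mean distance of O4-positive oligodendrocytes from the sphere core edge at 120 h, normalized to radial glia migration and fitted in the gain direction against DMSO. Spheres of primary human neural progenitors differentiated on laminin under continuous compound exposure.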
# [9] = IUF_NPC2a_radial_glia_migration_120hr: Leibniz Research Institute for Environmental Medicine (IUF) 120-hour Neural Progenitor Cell Migration Assay for Radial Glia Migration (NPC2a) (AID 2284298; active means hit-call score of the fitted dose curve at least 0.9, where 1 is the maximum; inactive means score below 0.9)
# Outline: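 Readout: distance in um from sphere core edge to migration-area edge, derived from Hoechst nuclei density with a threshold-defined polynomial boundary. Spheres: hNPC, GW 16-19, 0.3 mm, on PDL/laminin; exposure 5 days; DMSO is baseline.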
# [10] = IUF_NPC2a_radial_glia_migration_72hr: Leibniz Research Institute for Environmental Medicine (IUF) 72-hour Neural Progenitor Cell Migration Assay for Radial Glia Migration (NPC2a) (AID 2284299; active means hit-call score of the fitted dose curve at least 0.9, where 1 is the maximum; inactive means score below 0.9)
# Outline: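 Spheres of human primary neural progenitors migrate on poly-D-lysine/laminin under compound exposure at 37C, 5% CO2. The 72 h radial glia migration distance comes from brightfield images, measured manually.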
# [11] = IUF_NPC2b_neuronal_migration_120hr: Leibniz Research Institute for Environmental Medicine (IUF) 120-hour Neural Progenitor Cell Migration Assay for Neuron Migration (NPC2b) (AID 2284300; active means hit-call score of the fitted dose curve at least 0.9, where 1 is the maximum; inactive means score below 0.9)
# Outline: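 Read-out is mean distance from sphere edge to each TUBB3-positive neuron at 120 h, expressed relative to radial glia migration distance and to DMSO baseline. Single 0.3 mm human NPC spheres differentiated on laminin under continuous compound exposure.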
# [12] = IUF_NPC3_neuronal_differentiation_120hr: Leibniz Research Institute for Environmental Medicine (IUF) 120-hour Neuronal Differentiation Assay (NPC3) (AID 2284301; active means hit-call score of the fitted dose curve at least 0.9, where 1 is the maximum; inactive means score below 0.9)
# Outline: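 Value is percent TUBB3-positive neurons among Hoechst-stained nuclei in the migration area, scored by trained CNN after 120 h differentiation. Primary hNPC spheres on poly-D-lysine/laminin, N2 medium, continuous dosing from day 0, half-refeed day 3; DMSO reference.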
# [13] = IUF_NPC4_neurite_area_120hr: Leibniz Research Institute for Environmental Medicine (IUF) 120-hour Neuronal Morphology Assay for Neurite Area (NPC4) (AID 2284305)
# Outline: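 Neurite area (pixels, nuclei excluded) of TUBB3-positive neurons from hNPC spheres differentiating 5 days under continuous exposure at 37 C, 5% CO2. High-content imaging; loss of signal versus DMSO control across 7 concentrations.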
# [14] = IUF_NPC2-5_cytotoxicity_72hr: Cytotoxicity Assessment at 72 hours in the Leibniz Research Institute for Environmental Medicine (IUF) Neural Progenitor Cell Migration and Differentiation Assay for Cytotoxicity (NPC2-5) (AID 2284306);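 further: LDH release into supernatant measured by resorufin fluorescence marking membrane damage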
# Outline: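 Membrane-integrity cytotoxicity at 72 h, read as LDH-driven resorufin fluorescence in supernatant. hNPC spheres from fetal cortex differentiate on coated plates in N2 medium, 37C, 5% CO2; seven serial compound concentrations plus solvent control (DMSO ≤0.1%).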
# [15] = IUF_NPC2-5_cytotoxicity_120hr: Cytotoxicity Assessment at 120 hours in the Leibniz Research Institute for Environmental Medicine (IUF) Neural Progenitor Cell Migration and Differentiation Assay (NPC2-5) (AID 2284307)
# Outline: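 Sphere plating starts differentiation and exposure together at day 0. Compound solution is half-replaced on day 3. At 120 h, medium supernatant is taken for an LDH membrane-integrity read based on resazurin reduction to resorufin fluorescence.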
# [16] = IUF_NPC2-5_cell_number_120hr: Cell Number Assessment at 120 hours in the Leibniz Research Institute for Environmental Medicine (IUF) Neural Progenitor Cell Migration and Differentiation Assay (NPC2-5) (AID 2284308; active means hit-call score of the fitted dose curve at least 0.9, where 1 is the maximum; inactive means score below 0.9;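 further: count of Hoechst-stained nuclei in migration zone around plated human neural progenitor spheres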)
# Outline: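 hNPC spheres, one per well, PDL/laminin, N2 medium, 37C, 5% CO2. Dosing day 0 → half-medium change with fresh compound day 3 → fix 120 h. Readout: Hoechst+ nuclei count, migration area; 7 concentrations plus solvent control.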
# [17] = IUF_NPC2-5_viability_120hr: Viability Assessment at 120 hours in the Leibniz Research Institute for Environmental Medicine (IUF) Neural Progenitor Cell Migration and Differentiation Assay (NPC2-5) (AID 2284312; active means hit-call score of the fitted dose curve at least 0.9, where 1 is the maximum; inactive means score below 0.9)
# Outline: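 Alamar blue resorufin fluorescence read after 5 days of differentiation, with compound present from day 0 and replenished at day 3. Primary hNPC spheres on laminin-coated plates, 37C; seven concentrations plus solvent control, fitted against DMSO.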
# [18] = IUF_NPC1_cytotoxicity_72hr: Cytotoxicity Assessment at 72 hours in the Leibniz Research Institute for Environmental Medicine (IUF) Neural Progenitor Cell Proliferation Assay (NPC1) (AID 2284332);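 further: rising LDH signal means more cytotoxicity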
# Outline: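 Readout is fluorescence from LDH-dependent resazurin conversion, sampled from culture medium after compound contact lasting 72 h. Each well holds one 0.25-0.35 mm human progenitor sphere kept at 37C, 5% CO2 with EGF and FGF.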
# [19] = CCTE_Shafer_MEA_dev_LDH: CCTE's Lactate Dehydrogenase Assay for Cytotoxicity in the Neural Network Formation Assay, Shafer Lab (AID 2284068);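 further: exposure for twelve days from plating with re-dosing on DIV 5 and 9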
# Outline: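 Primary rat cortical neurons were plated on PEI/laminin MEA plates and exposed from day 0 for twelve days, with compound renewed at DIV 5 and 9. Cytotoxicity was determined by spectrophotometric LDH assay relative to DMSO.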
# [20] = CCTE_Deisenroth_AIME_384WELL_CTox_Inactive: Cytotoxicity Assessment (CTOX) in CCTE's 384-well Estrogen Receptor Transactivation Assay without AIME metabolic competence (metabolism negative), Deisenroth Lab (AID 2284039);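 further: cell viability via live-cell protease substrate cleaved to fluorescent probe; cells exposed 24 h to medium preincubated 2 h with alginate-water beads without S9; loss of fluorescence signal means loss of viability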
# Outline: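 VM7Luc4E2 cells, metabolism-negative arm: test chemicals (0.002–200 uM, 10 points) pre-incubated 2 h with alginate-water microspheres, then medium transferred to cells for 24 h. Viability read as protease-substrate cleavage to fluorescent probe; loss-of-signal, bidirectional fitting.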
compound,measurement,setting,value
CNC(=O)Oc1cc(C)c(SC)c(C)c1,AC50,[1],14 µM (active)
same,AC50,[2],37.7 µM (active)
same,AC50,[3],36 µM (active)
same,AC50,[4],24 µM (active) and 26.6 µM (active)
O=C(O)c1cc[c]([Hg][Cl])cc1,outcome,[5],inactive
CC1(C)[C@H](C(=O)O[C@H](C#N)c2cccc(Oc3ccccc3)c2)[C@@H]1C=C(Br)Br,outcome,[6],inactive
same,outcome,[4],inactive
same,AC50,[7],3.71 µM (active)
same,outcome,[8],inactive
same,AC50,[9],0.0654 µM (active)
same,AC50,[10],0.67 µM (active)
same,outcome,[11],inactive
same,outcome,[12],inactive
same,outcome,[13],inactive
same,AC50,[14],3.53 µM (active)
same,outcome,[15],inactive
same,AC50,[16],0.461 µM (active)
same,outcome,[17],inactive
same,outcome,[18],inactive
Oc1ccc(C2(c3ccc(O)cc3)c3ccccc3-c3ccccc32)cc1,AC50,[5],0.432 µM (active)
CNC(=N[N+](=O)[O-])NCC1CCOC1 (stereo not given),outcome,[19],inactive
same,outcome,[8],inactive
same,outcome,[9],inactive
same,outcome,[10],inactive
same,outcome,[11],inactive
same,outcome,[12],inactive
same,outcome,[13],inactive
same,outcome,[14],inactive
same,outcome,[15],inactive
same,outcome,[16],inactive
same,outcome,[17],inactive
same,outcome,[18],inactive
O=S(=O)(O)OOS(=O)(=O)O,outcome,[20],inactive
O=CNC(N1CCN(C(NC=O)C(Cl)(Cl)Cl)CC1)C(Cl)(Cl)Cl (stereo not given),outcome,[6],inactive
same,AC50,[2],50 µM (active)
same,outcome,[3],inactive
O=C(NCNC(=O)NC1C(=O)NC(=O)N1CO)NC1C(=O)NC(=O)N1CO (stereo not given),outcome,[6],inactive
CC(C)CCCCCCCOP(=O)(Oc1ccccc1)Oc1ccccc1,outcome,[7],inactive
same,outcome,[19],inactive
same,outcome,[8],inactive
same,outcome,[9],inactive
same,outcome,[10],inactive
same,outcome,[11],inactive
same,outcome,[12],inactive
same,outcome,[13],inactive
same,outcome,[14],inactive
same,outcome,[15],inactive
same,outcome,[16],inactive
same,outcome,[17],inactive
same,outcome,[18],inactive
Cc1ccc(OP(=O)(Oc2ccc(C)cc2)Oc2ccc(C)cc2)cc1 (tested in a mixture with another compound),outcome,[7],inactive
same,outcome,[19],inactive
same,outcome,[8],inactive
same,outcome,[9],inactive
same,outcome,[10],inactive
same,outcome,[11],inactive
same,outcome,[12],inactive
same,outcome,[13],inactive
same,outcome,[14],inactive
same,outcome,[15],inactive
same,outcome,[16],inactive
same,outcome,[17],inactive
same,outcome,[18],inactive
CC(C)(C)C(O)C(Oc1ccc(-c2ccccc2)cc1)n1cncn1 (stereo not given),AC50,[2],0.114 µM (active)
same,outcome,[3],inactive
O=[N+]([O-])c1cc(C(F)(F)F)c(Cl)c([N+](=O)[O-])c1Cl,outcome,[5],inactive
COc1cc(OC)nc(Oc2cccc(Oc3nc(OC)cc(OC)n3)c2C(=O)O)n1,outcome,[6],inactive
same,outcome,[4],inactive
Nc1ccccc1,outcome,[20],inactive
Cc1cc(C)c(C2=C(OC(=O)CC(C)(C)C)C3(CCCC3)OC2=O)c(C)c1,outcome,[20],inactive
CCOP(O)OCC,outcome,[20],inactive
COC(=O)COc1ccc(Cl)cc1Cl,AC50,[1],13.7 µM (active)
CC1CCCC1.[C-]#[O+].[C-]#[O+].[C-]#[O+].[Mn],outcome,[7],inactive
same,outcome,[19],inactive
Nc1ccc(-c2ccc(N)c(N)c2)cc1N,AC50,[1],14.1 µM (active)
